This passage reports Potency and activity, negative = cell killing results from PubChem BioAssay (NCATS).

Several values for one entry are separate records, joined by “and”; a condition that tells them apart may be missing. Identical values can stand only once. Inconclusive results are not listed. A call without a number means that no potency is given here. A structure can be active in one record and inactive in another. Activity calls are given as the source filed them. Calls follow the shape of the dose curve; as a rule, active = well fitted curve in the direction sought with a large enough effect; inconclusive = small, poorly fitted or top-dose-only effect, or another doubt; inactive = no such curve, though single readings can be large; an effect the other way counts as inactive or inconclusive.

The first assay concerns PA-1. Briefly: Primary qHTS to identify gynecologic anti-cancer compounds using libraries of approved drugs and bioactive compounds (AID 1345084). Also: nearly all actives have a fitted effect of over 55% in size. Also: potency is read from the fitted curve at half-maximal effect. Particulars: Gynecologic cancer cell panel viability, ATPlite luminescence, 48 h; series mostly up to 57.5 µM. In a few lines: (§1)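 48 h compound exposure at 37 C, 5% CO2; five-point qHTS. ATPlite luminescence readout of cell ATP.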
In the case of `CCCCN(CC)c1nc(C)nc2c1c(C)cn2-c1c(C)cc(C)cc1C`, the Potency result was “inactive”.

On to `CCCSc1ccc2nc(NC(=O)OC)[nH]c2c1`, for which the Potency was 1.58 µM (active).

In the case of `COC(=O)Nc1nc2ccc(C(=O)C3CC3)cc2[nH]1`, the Potency is 1.12 µM (active).

`S=c1[nH]c2ccccc2s1`: the Potency result was “inactive”.

As for `CN1[C@@H]2CC[C@H]1CC(OC(c1ccccc1)c1ccccc1)C2` (stereo not given in full), the Potency result was “inactive”.

In the case of `COc1ccc(/C=C/C(=O)Nc2ccccc2C(=O)O)cc1OC`, the Potency result was “inactive”.

Take `NC(=O)C(c1ccccc1)(c1ccccc1)[C@@H]1CCN(CCc2ccc3c(c2)CCO3)C1`: the Potency entry is “inactive”.

Regarding `COc1cc(CNC(=O)CCCC/C=C/C(C)C)ccc1O`, the Potency entry was “inactive”.

Turning to `O=C(Nc1ccc2c(c1)CCN(Cc1ncn[nH]1)C2)c1ccccc1-c1ccc(C(F)(F)F)cc1`, the Potency entry was “inactive”.

Consider `CCN(CC)CCCCNc1ncc2cc(-c3c(Cl)cccc3Cl)c(NC(=O)NC(C)(C)C)nc2n1`, for which the Potency was 0.631 µM (active).

Regarding `Cc1onc(-c2c(F)cccc2Cl)c1C(=O)N[C@@H]1C(=O)N2[C@@H]1SC(C)(C)[C@@H]2C(=O)O`, the Potency entry is “inactive”.

`CN1[C@@H]2CC[C@H]1CC(OC(=O)C(CO)c1ccccc1)C2` (stereo not given in full): the Potency entry was “inactive”.

For a further assay, the system named is SKOV3. Described as above. Particulars: Gynecologic cancer cell panel viability, ATPlite luminescence, 48 h; series mostly up to 57.5 µM. The procedure, abridged:
as §1
Background: In ATP-based viability assays light output follows the ATP content of the culture.
Turning to `CCCSc1ccc2nc(NC(=O)OC)[nH]c2c1`, the Potency is 2.24 µM (active).

Regarding `COC(=O)Nc1nc2ccc(C(=O)C3CC3)cc2[nH]1`, the Potency is 10 µM (active).

With `Cc1nc2ccccc2n1Cc1ccc(Cl)cc1`, the Potency is 3.98 µM (active).

Turning to `CN1[C@@H]2CC[C@H]1CC(OC(c1ccccc1)c1ccccc1)C2` (stereo not given in full), the Potency entry is “inactive”.

On to `COc1cc(CNC(=O)CCCC/C=C/C(C)C)ccc1O`, for which the Potency entry is “inactive”.

Take `Cc1onc(-c2c(F)cccc2Cl)c1C(=O)N[C@@H]1C(=O)N2[C@@H]1SC(C)(C)[C@@H]2C(=O)O`: the Potency entry is “inactive”.

As to `CN1[C@@H]2CC[C@H]1CC(OC(=O)C(CO)c1ccccc1)C2` (stereo not given in full), the Potency result is “inactive”.

The subject of a further assay is Tov-21-G. The description is as above. Particulars: Gynecologic cancer cell panel viability, ATPlite luminescence, 48 h; series mostly up to 57.5 µM. In a few lines:
as §1
For `CCCCN(CC)c1nc(C)nc2c1c(C)cn2-c1c(C)cc(C)cc1C`, the Potency result was “inactive”.

Turning to `CCCSc1ccc2nc(NC(=O)OC)[nH]c2c1`, the Potency is 2 µM (active).

Consider `COC(=O)Nc1nc2ccc(C(=O)C3CC3)cc2[nH]1`, for which the Potency is 1.41 µM (active).

As for `Cc1nc2ccccc2n1Cc1ccc(Cl)cc1`, the Potency entry was “inactive”.

As to `S=c1[nH]c2ccccc2s1`, the Potency entry is “inactive”.

`CN1[C@@H]2CC[C@H]1CC(OC(c1ccccc1)c1ccccc1)C2` (stereo not given in full): the Potency result is “inactive”.

Regarding `COc1ccc(/C=C/C(=O)Nc2ccccc2C(=O)O)cc1OC`, the Potency result is “inactive”.

For `NC(=O)C(c1ccccc1)(c1ccccc1)[C@@H]1CCN(CCc2ccc3c(c2)CCO3)C1`, the Potency result is “inactive”.

Consider `COc1cc(CNC(=O)CCCC/C=C/C(C)C)ccc1O`, for which the Potency entry is “inactive”.

With `O=C(Nc1ccc2c(c1)CCN(Cc1ncn[nH]1)C2)c1ccccc1-c1ccc(C(F)(F)F)cc1`, the Potency result was “inactive”.

For `Cc1onc(-c2c(F)cccc2Cl)c1C(=O)N[C@@H]1C(=O)N2[C@@H]1SC(C)(C)[C@@H]2C(=O)O`, the Potency entry is “inactive”.

Turning to `COC(=O)C1=C(C)NC(C)=C(C(=O)OC)C1c1cccc(NC(=O)NCCCN2CCC(c3cccc(OC)c3)CC2)c1`, the Potency result is “inactive”.

`CN1[C@@H]2CC[C@H]1CC(OC(=O)C(CO)c1ccccc1)C2` (stereo not given in full): the Potency entry was “inactive”.

The subject of the next assay is Tov112D. Described as above. As to conditions: Gynecologic cancer cell panel viability, ATPlite luminescence, 48 h; series mostly up to 57.5 µM. In a few lines: as §1
Regarding `CCCCN(CC)c1nc(C)nc2c1c(C)cn2-c1c(C)cc(C)cc1C`, the Potency result is “inactive”.

For the molecule `CCCSc1ccc2nc(NC(=O)OC)[nH]c2c1`, the Potency was 1.12 µM (active).

In the case of `COC(=O)Nc1nc2ccc(C(=O)C3CC3)cc2[nH]1`, the Potency was 1.58 µM (active).

Consider `Cc1nc2ccccc2n1Cc1ccc(Cl)cc1`, for which the Potency result was “inactive”.

As for `S=c1[nH]c2ccccc2s1`, the Potency result was “inactive”.

Consider `CN1[C@@H]2CC[C@H]1CC(OC(c1ccccc1)c1ccccc1)C2` (stereo not given in full), for which the Potency entry was “inactive”.

`COc1ccc(/C=C/C(=O)Nc2ccccc2C(=O)O)cc1OC`: the Potency result is “inactive”.

For the molecule `NC(=O)C(c1ccccc1)(c1ccccc1)[C@@H]1CCN(CCc2ccc3c(c2)CCO3)C1`, the Potency result is “inactive”.

For `COc1cc(CNC(=O)CCCC/C=C/C(C)C)ccc1O`, the Potency result was “inactive”.

Regarding `O=c1[nH]c2ccccc2n1CCCN1CCN(C(c2ccccc2)c2ccccc2)CC1`, the Potency result is “inactive”.

As to `O=C(Nc1ccc2c(c1)CCN(Cc1ncn[nH]1)C2)c1ccccc1-c1ccc(C(F)(F)F)cc1`, the Potency result is “inactive”.

Consider `Cc1onc(-c2c(F)cccc2Cl)c1C(=O)N[C@@H]1C(=O)N2[C@@H]1SC(C)(C)[C@@H]2C(=O)O`, for which the Potency result was “inactive”.

With `CN1[C@@H]2CC[C@H]1CC(OC(=O)C(CO)c1ccccc1)C2` (stereo not given in full), the Potency entry is “inactive”.

System in another assay: not listed separately
Briefly: Drug repurposing screens with cells derived from glioblastoma tumor samples (AID 1345199). Also: nearly all actives have a fitted effect of over 40% in size. As to conditions: GBM patient neurospheres viability, ATP luminescence, 48 h; at 45.9 µM (top of the series); tumour line B. The procedure, abridged:
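Primary testing used CD133+ neurospheres from four GBM patients, seven concentrations, 48 h exposure and ATP-based viability; confirmation added three slower-growing patient lines.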
Take `CN1[C@@H](CC(=O)c2ccccc2)CCC[C@H]1C[C@H](O)c1ccccc1`: the activity, negative = cell killing was -7.77% (inactive).

Turning to `CO/N=C(\C(=O)N[C@@H]1C(=O)N2C(C(=O)O)=C(COC(C)=O)CS[C@H]12)c1csc(N)n1` (stereo in doubt), the activity, negative = cell killing is -12.2% (inactive).

`CC(C)Cc1ccc([C@H](C)C(=O)O)cc1`: the activity, negative = cell killing is 4.71% (inactive).

For the molecule `CC[C@H]1OC(=O)[C@H](C)C(=O)[C@H](C)[C@@H](O[C@@H]2O[C@H](C)C[C@H](N(C)C)[C@H]2O)[C@](C)(OC)C[C@@H](C)C(=O)[C@H](C)[C@H]2N(CCCCn3cnc(-c4cccnc4)c3)C(=O)O[C@]12C`, the activity, negative = cell killing is -5.03% (inactive).

On to `C=CC(N)CCC(=O)O` (stereo not given), for which the activity, negative = cell killing is -2.82% (inactive).

`COc1cc(/C=C/C(=O)CC(=O)/C=C/c2ccc(O)c(OC)c2)ccc1O`: the activity, negative = cell killing is -25.8% (inactive).

Regarding `CCCCC[C@H](O)/C=C/[C@@H]1[C@@H](C/C=C\CCCC(=O)O)[C@@H](O)C[C@H]1O`, the activity, negative = cell killing was 1.47% (inactive).

For the molecule `C[N+](C)(C)CCOP(=O)(O)OP(=O)([O-])OC[C@H]1O[C@@H](n2ccc(N)nc2=O)[C@H](O)[C@@H]1O`, the activity, negative = cell killing was -6.25% (inactive) and -7.43% (inactive).

For `S=c1[nH]c2ccccc2s1`, the activity, negative = cell killing was -16.2% (inactive).

Consider `O=C(O)[C@H](O)[C@@H](O)[C@H](O)[C@H](O)CO`, for which the activity, negative = cell killing was -3.35% (inactive) and -2.21% (inactive).

As for `CC[C@H]1OC(=O)[C@H](C)[C@@H](O[C@H]2C[C@@](C)(OC)[C@@H](O)[C@H](C)O2)[C@H](C)[C@@H](O[C@@H]2O[C@H](C)C[C@H](N(C)C)[C@H]2O)[C@](C)(O)C[C@@H](C)C(=O)[C@H](C)[C@@H](O)[C@]1(C)O`, the activity, negative = cell killing is -22.6% (inactive) and -12% (inactive).

As for `CN1[C@@H]2CC[C@H]1CC(OC(c1ccccc1)c1ccccc1)C2` (stereo not given in full), the activity, negative = cell killing is -9.62% (inactive).

Turning to `O=C(O)/C=C/C(O)c1ccc(Cl)cc1` (stereo not given), the activity, negative = cell killing is 1.63% (inactive).

`C=CCN1C(=O)C(CC(C)C)NC1=S` (stereo not given): the activity, negative = cell killing was -28.5% (inactive) and -13.5% (inactive).

In the case of `C[S+](CC[C@H](N)C(=O)O)C[C@H]1O[C@@H](n2cnc3c(N)ncnc32)[C@H](O)[C@@H]1O` (stereo not given in full), the activity, negative = cell killing was 4.03% (inactive) and -13.3% (inactive).

Consider `COc1cc(CNC(=O)CCCC/C=C/C(C)C)ccc1O`, for which the activity, negative = cell killing was -4.61% (inactive).

In the case of `Cc1onc(-c2c(F)cccc2Cl)c1C(=O)N[C@@H]1C(=O)N2[C@@H]1SC(C)(C)[C@@H]2C(=O)O`, the activity, negative = cell killing was -10.7% (inactive) and -14.2% (inactive).

In the case of `O=C(O)COc1ccc(C(=O)c2cccs2)c(Cl)c1Cl`, the activity, negative = cell killing is -12.4% (inactive) and -10% (inactive).

As for `CC1(C)C[C@@H]1C(=O)N/C(=C\CCCCSC[C@H](N)C(=O)O)C(=O)O`, the activity, negative = cell killing is -13% (inactive) and -12.1% (inactive).

On to `CN1[C@@H]2CC[C@H]1CC(OC(=O)C(CO)c1ccccc1)C2` (stereo not given in full), for which the activity, negative = cell killing is -12.1% (inactive) and -3.29% (inactive).
